Hits are enriched below; roughly 2.2% of the tested compounds scored in any of these assays.
FAS TE block: inhibitors of human fatty acid synthase thioesterase domain. P49327. recombinant FAS-TE, OMFH fluorogenic substrate, fluorescence endpoint. inhibition, % at 15 µM. 0.67% of 360,000 active. AID 602261;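 active means compounds whose normalised, plate-corrected inhibition of enzyme fluorescence in the single-dose primary screen is 50% or more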
Cardio protect: modulators protecting cardiomyocytes from myocardial damage; 0.63% of 360,000 active; H9c2 cardiomyocytes, H2O2 injury protection, ATPLite, 2 h; protection from H2O2 cell death, % at 20 µM;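 active means compounds giving at least 50% protection of heart cells from peroxide-induced death in the single-dose screen, raw or plate-pattern-corrected value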
PLC-gamma1 inh: PLC-gamma1 (human) inhibition, primary screen; P19174; purified PLC-gamma1, fluorogenic substrate, fluorescence; inhibition, % at 12.2 µM; 0.84% of 370,000 active; AID 720700; in the data active means inhibition above about 9.5%
PLC-beta3 inh: inhibitors of human phospholipase C beta3 | Q01970 | Purified PLC-beta3, fluorogenic substrate, fluorescence | inhibition, % at 12.2 µM | 0.18% of 370,000 active | AID 720704; in the data active means inhibition above about 11%
FAS-TE inh conf: FAS thioesterase (human) inhibition, confirmation | shares compounds with FAS TE block | recombinant FAS-TE, OMFH fluorogenic substrate, fluorescence | inhibition, % at 15 µM | 45% of 2,300 active | AID 624325;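 active means compounds inhibiting the enzyme by at least 50% at 15 µM in any one of the replicates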
Large screens that a line does not name were inactive (follow-up assays come after a bar, where shown).

O=C(c1cc(-c2ccccc2)nn1-c1ccccc1)N1CCN(S(=O)(=O)c2ccc(F)cc2)CC1	none
N#Cc1ccc(-c2cccnc2)nc1SCc1ccc(Cl)cc1Cl	FAS TE block 55 | FAS-TE inh conf inactive
O=C(CCNC(=O)c1ccc([N+](=O)[O-])cc1)NCCC1=CCCCC1	FAS TE block 76 | FAS-TE inh conf 83
Cc1c(Cl)c([N+](=O)[O-])nn1CCCC(=O)Nc1cccc(Cl)c1	FAS TE block 51 | FAS-TE inh conf 42
O=C(COC(=O)c1cc([N+](=O)[O-])ccc1N1CCCC1)Nc1ccccc1OC(F)F	FAS TE block 56 | FAS-TE inh conf 43
COc1ccc(CNCC(O)(c2ccc(F)cc2)c2ccc(F)cc2)cc1OC	none
COC(=O)[C@]12C[C@H](CC(=O)N3CCSCC3)C(=O)N(Cc3ccc(Cl)cc3Cl)C1=C[C@H](COCc1ccccc1)O[C@@H]2C	none (no result: FAS TE block, Cardio protect)
Cc1ccc(C2C(/C=C3/SC(=S)NC3=O)=C(c3cccs3)Oc3ccccc32)cc1 (stereo unspecified)	FAS TE block 64 | FAS-TE inh conf inactive
CCOc1nc(CC(C)C)c2c(c1C#N)CC(C)(C)OC2	none
COc1cccc(/C=C2\CC3(OC(=O)C(C)(C)C)CCCN2C3)c1 (stereo unspecified)	none (no result: FAS TE block, Cardio protect)
Fc1ccccc1-c1n[nH]c(=S)n1N=Cc1ccc(-c2ccccc2)cc1	none (no result: FAS TE block, Cardio protect)
C/C(=N\NS(=O)(=O)c1ccc(Cl)c([N+](=O)[O-])c1)c1cc2ccccc2o1	FAS TE block 54 | FAS-TE inh conf 59
CCc1ccc([C@H]2[C@@H]3C(=O)C[C@@H]4C(=O)N(C5CCCCC5)C(=O)[C@@H]4[C@@H]3CN2S(=O)(=O)c2ccc(C)cc2)cc1	FAS TE block 72 | FAS-TE inh conf inactive
CC(NC(=O)C(C(=O)c1cccc([N+](=O)[O-])c1)n1cc(Cl)ccc1=O)c1ccccc1 (stereo unspecified)	FAS TE block 59 | FAS-TE inh conf 65
CCOC(=O)C1(C)CCN1C(=O)c1cc(-c2ccc(Cl)cc2)oc1C (stereo unspecified)	none
COC(=O)[C@]12C[C@H](CC(=O)NCc3cccc4ccccc34)C(=O)N(CCC3=CCCCC3)C1=C[C@H](COCc1ccccc1)O[C@@H]2C	none (no result: FAS TE block, Cardio protect)
Cc1ccccc1-c1cc2c(c3c1ccn3C)C1CCC2C1 (stereo unspecified)	none
C=C[C@@H]1c2ccccc2N(S(=O)(=O)c2ccc(C)cc2)[C@H](c2ccc(OC(C)=O)cc2)C1(C#N)C#N	FAS TE block 62 | FAS-TE inh conf inactive
C[C@@]12C(=O)Nc3ccc(Br)cc3C(=O)N1[C@H]1c3cc(Br)ccc3OC[C@@H]1[C@@H]2c1ccccc1	FAS TE block 64 | FAS-TE inh conf inactive
CCOC(=O)c1ccc(-c2ccc(C3Nc4ccccc4C(=O)N3O)o2)cc1 (stereo unspecified)	Cardio protect 59
Cc1cc(C)cc(NC(=O)C(Sc2nnc(C)c(=O)[nH]2)c2ccccc2)c1 (stereo unspecified)	none
O=C(CC1C[C@H](C(=O)N2CCOCC2)[C@@]2(CCC3CCCC3)c3[nH]c4ccccc4c3CCN2C1=O)NCC12CC3CC(CC(C3)C1)C2 (stereo partly specified)	FAS TE block 89 | FAS-TE inh conf inactive
COC(=O)c1ccc(CNC(=O)/C=C/c2cc([N+](=O)[O-])ccc2OC(F)F)cc1	FAS TE block 83 | FAS-TE inh conf 81
O=C(CC1C[C@H](C(=O)N2CCOCC2)[C@@]2(CCC3CCCC3)c3[nH]c4ccccc4c3CCN2C1=O)NCCc1ccccn1 (stereo partly specified)	FAS TE block 80 | FAS-TE inh conf 91
CCCn1c(NC(=O)c2ccc(C)cc2)nc2ccccc21	none
O=C(CC1C[C@H](C(=O)N2CCOCC2)[C@@]2(CCC3CCCC3)c3[nH]c4ccccc4c3CCN2C1=O)NCc1ccco1 (stereo partly specified)	FAS TE block 84 | FAS-TE inh conf 92
Cc1ccc(S(=O)(=O)c2nnn3c2nc(N2CCOCC2)c2ccccc23)cc1	none
CN(C)S(=O)(=O)c1ccc(N2CCCC2)c(C(=O)Nc2nc(-c3ccc(F)cc3)cs2)c1	FAS TE block 56 | FAS-TE inh conf inactive
O=C1/C(=C/c2ccc(O)c([N+](=O)[O-])c2)SC(=S)N1Cc1ccccc1	FAS TE block 86 | FAS-TE inh conf inactive
COC(=O)[C@]12C[C@H](CC(=O)N3CCSCC3)C(=O)N(Cc3ccccc3)C1=C[C@H](C1CCCC1)O[C@@H]2C	none (no result: FAS TE block, Cardio protect)
C[C@@H]1N[C@H]2N(C1=O)c1ccccc1[C@@]21C[C@@H]2C(=O)N[C@](C)(O1)c1nc3ccccc3c(=O)n12	none (no result: FAS TE block, Cardio protect)
CCCC12CN(C(=O)c3ccc([N+](=O)[O-])cc3)CC(C)(CN(C(=O)c3ccc([N+](=O)[O-])cc3)C1)C2=O	FAS TE block 55 | FAS-TE inh conf 62

High-throughput results from PubChem BioAssay.
